In the library only some 2% were active in any assay of this set; here they are far more common.
sPLA2-III inh = Blocks human group III sPLA2 activity | Q9NZ20 | QFRET BODIPY PC-A2 liposome hydrolysis, fluorescence | inhibition, % at 12.2 µM | 370,000 compounds, 0.56% hits;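 active means inhibition above mean plus 3 SD of compounds lying within the high and low control bounds, cut at about 19% in these data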;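 further: 0% = median of test compound wells and 100% = no enzyme DMSO wells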
NadD block = NadD (S. aureus) enzyme inhibition. purified NadD enzyme, colorimetric absorbance read-out. inhibition, % at 20 µM. 360,000 compounds, 0.78% hits. AID 602399; in the data active means inhibition above about 26%
Neddylation inh = inhibitors of human cullin neddylation. 360,000 compounds, 0.58% hits. P61081+Q13564. AID 651699. TR-FRET cullin neddylation, biochemical. inhibition, % at 25 µM; in the data active means inhibition above about 36%
DAGLB inhibitor = blocks human DAGLB lipase activity | Q8NCG7 | HEK293T DAGLB membrane lysate, EnzChek fluorogenic substrate | inhibition, % at 5.17 µM | 340,000 compounds, 0.059% hits | AID 504411; in the data active means inhibition above about 34%;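 further: 0% = enzyme with vehicle and 100% = wells lacking enzyme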
Target sequence (Q8NCG7 whole entry, looked up): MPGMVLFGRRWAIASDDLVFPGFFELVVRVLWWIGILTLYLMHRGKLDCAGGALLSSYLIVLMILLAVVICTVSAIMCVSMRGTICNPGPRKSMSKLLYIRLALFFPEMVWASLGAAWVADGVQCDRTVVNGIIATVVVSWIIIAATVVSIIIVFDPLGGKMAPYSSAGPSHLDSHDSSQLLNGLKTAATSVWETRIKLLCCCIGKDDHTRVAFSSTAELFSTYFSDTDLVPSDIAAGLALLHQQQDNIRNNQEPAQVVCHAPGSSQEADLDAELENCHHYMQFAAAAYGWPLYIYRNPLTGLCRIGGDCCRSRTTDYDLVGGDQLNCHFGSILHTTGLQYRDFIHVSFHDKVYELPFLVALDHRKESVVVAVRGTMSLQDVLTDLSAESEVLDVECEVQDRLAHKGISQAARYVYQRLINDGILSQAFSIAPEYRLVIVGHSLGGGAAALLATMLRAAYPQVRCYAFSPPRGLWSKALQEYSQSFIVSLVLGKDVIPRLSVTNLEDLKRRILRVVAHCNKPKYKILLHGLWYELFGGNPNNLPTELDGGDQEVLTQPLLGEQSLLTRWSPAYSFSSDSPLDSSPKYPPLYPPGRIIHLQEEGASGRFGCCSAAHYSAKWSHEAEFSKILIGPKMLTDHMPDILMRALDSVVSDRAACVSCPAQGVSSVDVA
ARNT-TACC3 inh = disruptors of human ARNT/TACC3 interaction; inhibition, % at 9.99 µM; 390,000 compounds, 0.66% hits; Q9Y6A5; AlphaScreen His-ARNT PAS-B/GST-TACC3 binding, luminescence; TACC3 fragment carries E629A point mutation;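 active means mean inhibition of replicates at least 50% and at least half of replicates each reaching 50%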;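 further: 0% = complete ARNT plus TACC3 wells and 100% = ARNT alone without TACC3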
hGIII sPLA2 conf = human GIII-sPLA2 inhibition, confirmation | AID 743280 | recombinant hGIII-sPLA2, BODIPY PC-A2 QFRET fluorescence | inhibition, % at 12.2 µM | 2,000 compounds, 34% hits | shares compounds with sPLA2-III inh;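 active means mean inhibition across triplicates above the hit cutoff set in the earlier primary screen, cut at about 19% in these data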;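 further: 0% = enzyme with DMSO and 100% = DMSO wells lacking enzyme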
535nm interf = counter-screen for HGIII-sPLA2 inhibitors: 535nm fluorescence interference; shares compounds with sPLA2-III inh; BODIPY FL product fluorescence interference, QFRET; inhibition, % at 12.2 µM; 2,000 compounds, 8.5% hits;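 active means average inhibition above the solvent-only control mean plus 3 SD, cut at about 6% in these data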;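 further: 0% = DMSO with substrate plus product and 100% = DMSO with substrate alone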
BODIPY interf DR = counter-screen for HGIII-sPLA2 inhibitors: 535nm fluorescence interference, dose response; shares compounds with sPLA2-III inh; BODIPY FL product fluorescence interference, cell-free; IC50, µM; 240 tested, under 10 active;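 active means IC50 at or below 10 µM; inactive means IC50 above 10 µM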
Numbers without * were called inactive; x = not tested or not shown; + = active, no number.

SMILES	sPLA2-III inh	NadD block	Neddylation inh	DAGLB inhibitor	ARNT-TACC3 inh	hGIII sPLA2 conf	535nm interf	others
COCC#Cc1cnc2c(c1)C(=O)N([C@@H](C)CO)C[C@@H](C)[C@@H](CN(C)C(=O)c1ccc(F)cc1)O2	x	x	x	x	-22	x	x
COC(=O)[C@H]1[C@H](CO)[C@H]2Cn3c(ccc(C4=CCCCC4)c3=O)[C@H]2N1C(=O)C1CCC1	x	x	x	x	0	x	x
CCOc1ccc(NC(=S)NC(=O)c2c(Cl)cnn2CC)c([N+](=O)[O-])c1	22*	-13	-24	-6	-8	20*	-2
CCN(C(=O)COc1ccccc1C(=O)NCc1ccccc1)C1CCS(=O)(=O)C1 (configuration not stated)	5	0	11	3	-4	x	x
Cc1cccc(-n2c(SCC(=O)N3CCCC3)nnc2-c2ccccn2)c1C	10	4	14	0	x	x	x
CCOC(=O)Cn1nc(-c2ccc(C)cc2)c2ccccc2c1=O	5	-10	6	-4	3	x	x
COc1ccc(N2CCN(C(c3cccs3)C(C)NC(=O)c3ccc4c(c3)OCO4)CC2)cc1 (configuration not stated)	22*	8	1	-1	1	2	-14
CO[C@H]1CN(C)C(=O)c2cc(NS(=O)(=O)c3cn(C)cn3)ccc2OC[C@@H](C)N(C)C[C@@H]1C	x	x	x	x	0	x	x
COc1ccc(NC(=S)N(Cc2ccc(N(C)C)cc2)Cc2ccco2)cc1	22*	-4	-2	2	10	10	-7
O=C(COC(=O)/C=C/c1ccc(Cl)cc1)Nc1ccc2c(c1)OCCO2	22*	-1	6	0	x	13	-4
NNC(=O)c1ccc(CN2C(=O)c3cccc4cccc2c34)cc1	-2	17	31	-8	-2	x	x
O=C([C@H]1[C@H](CO)[C@H]2Cn3c(cccc3=O)[C@H]2N1Cc1ccccc1)N1CCCCC1	x	x	x	x	2	x	x
CC=Cc1ccc2n(c1=O)C[C@H]1[C@H](CO)[C@@H](C(=O)NCCC)[C@@H]2N1Cc1ccccc1 (mixture of isomers)	x	x	x	x	-2	x	x
COCC(=O)Nc1ccc2c(c1)C(=O)N(C)C[C@H](OC)[C@H](C)CN(Cc1ccccc1)[C@@H](C)CO2	x	x	x	x	11	x	x
CC(=O)c1c(C)nc2sc3c(=N)n(N)cnc3c2c1-c1ccc(Cl)cc1	30*	-5	3	0	x	4	-9
NNC(=O)Cn1c(-c2nonc2N)nc2ccccc21	-2	8	10	0	-9	x	x
Clc1cccc(C[n+]2cc(-c3ccccc3)n3c2CCC3)c1	19*	2	0	-7	-3	5	-26
O=C(C[C@H]1CC[C@@H](NC(=O)Nc2cc(F)ccc2F)[C@@H](CO)O1)Nc1ccccc1	x	x	x	x	3	x	x
CCCCCC[N+](C)(C)CC/C=C1/c2ccccc2Sc2ccc(Cl)cc21	19*	2	-8	3	9	1	-59
Cc1ccc2c(c1)C(=O)C(=O)N2Cc1ccc(Cl)cc1	21*	2	-9	0	-15	23*	1
Cc1ccc(S(=O)(=O)NCCC(=O)N2CC(C)OC(C)C2)cc1 (configuration not stated)	22*	0	7	-1	-7	1	-8
COC(=O)c1cc2occc2n1Cc1nc(-c2ccc(Cl)cc2)oc1C	7	-2	x	-2	-5	x	x
CCOC(=O)c1ccc(NC(=O)CCNC(=O)c2ccc([N+](=O)[O-])cc2)cc1	7	-5	-30	1	-3	x	x
S=c1[nH]nc(COc2ccc(Cl)cc2)n1-c1ccccc1	21*	-3	1	-2	-4	34*	4	BODIPY interf DR=>122
Oc1ccccc1C=NNC(=S)Nc1ccc(F)cc1	32*	0	45*	11	+	33*	13*
CC(C)C(=O)N1CC[C@H]2[C@H](CCCN2Cc2ccc(F)cc2)C1	22*	x	x	x	x	-4	-9

Compound activity deposited in PubChem BioAssay by several laboratories.
